The campaign covered roughly 310,000 compounds. About 14,000 (4.5%) showed an effect of 50% or more. Effects have a minus sign here. This is one part of a sample in which strong results are shown more often than they occur.
Biological target: human ether-à-go-go-related gene (hERG) potassium channel (human, UniProt Q12809)
Assay: primary screen, population patch clamp on CHO cells stably expressing hERG; higher = less effect of the substance
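Further: peak tail current of the secondary pulse compared with the same well before compound.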

Chain of human ether-à-go-go-related gene (hERG) potassium channel (Q12809 whole entry, looked up): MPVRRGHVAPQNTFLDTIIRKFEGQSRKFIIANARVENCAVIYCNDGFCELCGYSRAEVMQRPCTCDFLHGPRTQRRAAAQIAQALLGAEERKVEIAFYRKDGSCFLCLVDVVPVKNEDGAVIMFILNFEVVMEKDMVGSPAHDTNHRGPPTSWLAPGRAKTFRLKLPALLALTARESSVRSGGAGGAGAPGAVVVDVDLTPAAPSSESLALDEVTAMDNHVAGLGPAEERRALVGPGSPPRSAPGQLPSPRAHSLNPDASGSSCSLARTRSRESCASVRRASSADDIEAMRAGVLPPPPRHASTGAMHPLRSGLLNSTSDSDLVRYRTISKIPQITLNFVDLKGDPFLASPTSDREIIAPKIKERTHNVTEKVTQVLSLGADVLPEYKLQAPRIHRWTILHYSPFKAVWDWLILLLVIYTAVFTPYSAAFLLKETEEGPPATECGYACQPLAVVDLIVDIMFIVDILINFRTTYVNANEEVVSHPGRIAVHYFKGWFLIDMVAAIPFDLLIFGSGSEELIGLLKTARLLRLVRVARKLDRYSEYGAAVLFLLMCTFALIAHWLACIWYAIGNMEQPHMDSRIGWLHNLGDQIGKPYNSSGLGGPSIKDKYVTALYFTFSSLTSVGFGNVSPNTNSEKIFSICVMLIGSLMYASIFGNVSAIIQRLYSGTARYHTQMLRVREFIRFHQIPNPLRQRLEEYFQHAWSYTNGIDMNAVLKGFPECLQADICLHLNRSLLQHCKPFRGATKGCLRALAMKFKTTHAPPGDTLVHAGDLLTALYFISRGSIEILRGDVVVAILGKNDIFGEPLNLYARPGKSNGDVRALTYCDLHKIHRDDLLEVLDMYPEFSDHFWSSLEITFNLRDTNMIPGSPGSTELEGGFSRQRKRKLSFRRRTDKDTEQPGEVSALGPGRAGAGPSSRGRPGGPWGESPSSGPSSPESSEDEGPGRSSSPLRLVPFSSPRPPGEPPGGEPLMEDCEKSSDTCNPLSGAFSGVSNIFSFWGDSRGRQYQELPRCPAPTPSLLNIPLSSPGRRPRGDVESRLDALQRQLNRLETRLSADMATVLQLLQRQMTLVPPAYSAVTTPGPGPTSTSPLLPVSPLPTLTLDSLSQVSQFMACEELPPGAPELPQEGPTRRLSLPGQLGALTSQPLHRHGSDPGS

| Structure (SMILES) | hERG current change (%, negative = inhibition) at 10uM [%] |
| --- | --- |
| O=C(Nn1c(C2CCCCC2)nc2ccccc2c1=O)c1ccc(Cl)c([N+](=O)[O-])c1 | -9.26 |
| O=C(COc1ccccc1)N1CCN(C(=O)c2ccco2)CC1 | -8.03 |
| Cc1cc(C)c(C(=O)N(C)C2CCCN(Cc3ccccc3F)C2)o1 (centres unmarked) | -0.652 |
| Cc1ccccc1NC1=CC(=O)CC(C)(C)C1 | -0.789 |
| O=C(c1cccc(C(F)(F)F)c1)N1CCC(O)(CS(=O)(=O)Cc2ccccc2Cl)CC1 | -8.87 |
| CSc1ncc(CN2CCCC(C(=O)c3ccccc3SC)C2)cn1 (centres unmarked) | -65.1 |
| COc1cccc(C(=O)CN2CCN(S(=O)(=O)c3cccc([N+](=O)[O-])c3)CC2)c1 | -9.29 |
| O=C(CN1C(=O)COc2ccccc21)NCCN1CCOCC1 | 11.3 |
| O=C1CC(c2ccc(F)cc2)CC(O)=C1C=NCCN1CCNCC1 (centres unmarked) | 6.09 |
| Cc1ccc(S(=O)(=O)N2CCC(=O)N(C(COCc3ccc(Cl)cc3)C(C)C)CC2)cc1 (centres unmarked) | -51.7 |
| O=C(NCC(=O)N(c1cccnc1)C(C(=O)NC1CCCC1)c1ccccc1F)c1ccco1 (centres unmarked) | -0.301 |
| COc1ccc(C(=O)N2CCN(C(=O)Cc3ccccc3)CC2)cc1.O=C(O)C(=O)O | 0.269 |
| COc1cc2c(cc1OC)-c1cc(NC3CC3)nc(=O)n1CC2 | -24.8 |
| COC(=O)c1cccc(Nc2nc(-c3ccncc3)nc3ccccc23)c1 | 28.5 |
| O=C(C[n+]1ccc(/C=N/O)cc1)N(Cc1ccccc1)Cc1ccccc1.[Cl-] | 0.798 |
| CCOC(=O)c1ccc2c(c1)n(CC)c(/C=C/N(C)c1ccccc1)[n+]2CC.[I-] | -74.3 |
| Cc1cccc(N2CCN(CCCNC(=O)C3CCCN(c4ncnc5c4nc4n5CCCCC4)C3)CC2C)c1 (centres unmarked) | -67.8 |
| Cc1ccc(S(=O)(=O)Nc2ccc3nc(-c4cccn4C)[nH]c3c2)cc1 | -79.3 |
| CCOC(=O)C1(CCCc2ccccc2)CCN(C(=O)COC)CC1 | -25.9 |
| CC(Oc1ccc(Br)cc1)C(=O)NCC(C)(C)N1CCOCC1 (centres unmarked) | -26 |
| CC1(c2ccc(OC(F)F)cc2)NC(=O)N(CC(=O)Nc2ccc(OC(F)F)cc2)C1=O (centres unmarked) | -94.9 |
| COc1ccc(OC)c(CN2CCC(C(=O)N(C)CCc3ccc(OC)c(OC)c3)CC2)c1.O=C(O)C(=O)O | -11.5 |
| CC1CC(C)CN(CC(O)COCc2ccccc2F)C1.Cl (centres unmarked) | -23.4 |
| Cl.c1ccc(C(OCCN2CCNCC2)c2ccccc2)cc1 | -11.9 |

| Structure (SMILES) | hERG current change (%, negative = inhibition) at 10uM [%] |
| --- | --- |
| CSc1cccc(NC(=O)CN(C)S(=O)(=O)c2ccc(C)cc2)c1 | -32.8 |
| COc1ccc(/C=C/C(=O)N(C)c2ccccc2C(=O)O)cc1 | -4.18 |
| Cc1ccc(NC(=O)N2CCc3ccccc3C2)cc1C | 15.2 |
| COC(=O)CCCC(=O)N1CCC(CCC(=O)NCc2ccc(F)cc2)CC1 | -24 |
| COc1ccc2c(c1)cc1n2CCN2CCCN=C12.Cl | -51.6 |
| O=C(Cn1nnc(-c2ccccc2NC(=O)c2ccco2)n1)Nc1ccccc1 | 16.1 |
| COc1ccc(NS(=O)(=O)c2ccc(-c3cnc(C4CC4)o3)cc2)cc1OC | 14.6 |
| COc1ccc(C)c2sc(N(CCCN(C)C)C(=O)c3ccc(S(=O)(=O)N(C)C)cc3)nc12.Cl | -61.5 |
| CCCc1nnc(SCC(=O)Nc2ccc(OC)cc2)o1 | 28.8 |
| N#CC(C#N)=C1C=CC=CN1/C(=C\c1ccco1)C(=O)c1ccc(Br)cc1 | -46.5 |
| CCCSc1nc2c(c(=O)n(C)c(=O)n2C)n1Cc1ccc(C)cc1 | -3.8 |
| O=C(NC1CCCCCC1)c1ccc2nc3cc(Cl)ccc3c(=O)n2c1 | 7.94 |
| Cc1occc1-c1nnc(SCC(=O)Nc2ccccc2)n1CCc1ccccc1 | -67 |
| CCC(C)(C)NC(=O)CN(Cc1ccccc1Cl)C(=O)CCC(=O)Nc1cc(C)ccn1 | -4.7 |
| Cc1ccc(C(C)(C)C)c(OCCCCN2CCCC2)c1 | -19.9 |
| CCCn1c(N2CCN(CC(=O)Nc3ccc4c(c3)OCCO4)CC2)nc2ccccc21.Cl | -60.4 |
| OC(COc1ccc2ccccc2c1)CN1CCCC1 (centres unmarked) | -19.1 |
| Cc1ccc(CCC(=O)Nc2ccc([N+](=O)[O-])cc2)o1 | 0.967 |
| Cc1ccc(S(=O)(=O)N(C)CC(=O)O/N=C(\N)c2cccc([N+](=O)[O-])c2)cc1 | -66.8 |
| Cc1cccc(-n2c(C)cc(C(=S)N3CCOCC3)c2C)c1C | -7.9 |
| O=C(CN1CCN(c2ccccc2)CC1)Nc1ccc(F)cc1 | -39.7 |
| CCOC(=O)Nc1cccc(NC(=O)c2ccccc2F)c1 | 7.84 |
| O=C(CSc1nc2ccccc2[nH]1)NCc1ccco1 | -1.16 |
| O=C(Cc1ccccc1)NNC(=S)NC(=O)c1cccnc1 | 14.7 |

| Structure (SMILES) | hERG current change (%, negative = inhibition) at 10uM [%] |
| --- | --- |
| CN(Cc1c(C(=O)N/N=C/c2ccccc2)nnn1-c1nonc1N)C1CCCCC1 | 8.4 |
| O=C(c1cccc(F)c1)N1C2C=CC(C2)C1(C(F)(F)F)C(F)(F)F (centres unmarked) | -0.667 |
| COC(=O)C1=C(O)/C(=C\c2ccc(OCC(=O)Nc3ccccc3OC)cc2)N=C1C | 0.751 |
| CCOC(=O)c1c(S(=O)(=O)NCC(=O)Nc2ccc(F)cc2)c(C)n(C)c1C | 14.5 |
| c1cncc(CNc2nc(-c3cccnc3)nc3ccccc23)c1 | -25.3 |
| CC(C)(C)CN1CCNC(=O)C1CC(=O)NCCc1ccccc1F (centres unmarked) | 4.25 |
| CN(C)CCN(C(=O)c1ccc2ccccc2c1)c1nc2ccc(Br)cc2s1.Cl | 13.2 |
| Cc1cc(C(=O)CN2CCN(CC(=O)Nc3ccc(F)cc3)CC2)c(C)n1C1CC1 | -74.5 |
| O=c1[nH]c(Nc2ccccc2Cl)cc2ccccc12 | 10.9 |
| COc1ccc(NC(=O)/C=C/c2ccc(OC(F)F)cc2)cn1 | -24.7 |
| CN(C(=O)CC1C(=O)NCCN1Cc1cccc(F)c1F)C1CC(C)(C)NC(C)(C)C1 (centres unmarked) | 26.1 |
| CCN(CCn1cccn1)C(=O)C1CCC(=O)N(CCN2CCOCC2)C1 (centres unmarked) | 6.14 |
| Cc1ccc(CNC(=O)C23CN(Cc4ccccc4)CC2C(c2ccc([N+](=O)[O-])cc2)=NO3)o1 (centres unmarked) | -49.6 |
| O=C(c1noc2c1CCCC2)N1CCc2c([nH]c3ccccc23)C1c1ccccn1 (centres unmarked) | -7.65 |
| c1ccc(C2(c3ccccc3)OCC(Cn3cncn3)O2)cc1 (centres unmarked) | -0.819 |
| CCOC(=O)c1oc2ccccc2c1NC(=O)c1ccc(Cl)s1 | 11.7 |
| CC(=O)c1ccccc1OCC(O)CN1CCN(c2ccccn2)CC1.Cl (centres unmarked) | -39 |
| C=CCCC(=O)Nc1nc(C)c(-c2csc(Nc3ccc(Cl)cc3)n2)s1 | 14.9 |
| CCOc1ccc(N(Cc2ccc(C(=O)O)cc2)S(=O)(=O)c2ccc(C)cc2)cc1 | -12.5 |
| O=C(NCCS(=O)(=O)N1CCN(c2ccc(F)cc2)CC1)c1ccc(Br)o1 | -60.1 |
| N/C(=N\OC(=O)COc1ccc(Br)cc1)c1cccnc1 | -3.21 |
| Cc1cc(N2CCN(C)CC2)nc2ccc(NC(=S)NCCC(C)C)cc12 | -51.2 |
| CCc1ccc(NC(=S)N(CCCN2CCOCC2)Cc2ccccn2)cc1 | -56.3 |
| COc1ccc(C(=O)C2CCCN(C(=O)CSC)C2)cc1OC (centres unmarked) | 8.85 |

| Structure (SMILES) | hERG current change (%, negative = inhibition) at 10uM [%] |
| --- | --- |
| CC(=O)c1c(C)[nH]c(C(=O)OCn2nnc3ccccc3c2=O)c1C | 9.87 |
| Cc1cc(C)n(-c2c(F)c(F)c(COC(=O)c3ccccc3)c(F)c2F)n1 | 5.11 |
| CC(C)=NN/C(N)=N/C(=S)Nc1ccc(C)cc1 | -3.24 |
| CCOC(=O)N1CCC(N2Cc3cccc(C(=O)N4CC(C)CC(C)C4)c3C2=O)CC1 (centres unmarked) | 6.31 |
| O=[N+]([O-])c1cc([N+](=O)[O-])c2nonc2c1Nc1ccccc1O | 10.3 |
| O=C(N/C(=C/c1ccccc1)C(=O)N1CCOCC1)c1ccc([N+](=O)[O-])cc1 | -64.2 |
| CCC1(C)CC(C(N)=S)CCO1 (centres unmarked) | 27.4 |
| O=C(c1ccc(C#Cc2ccccc2)o1)N1CCN(c2ccccn2)CC1 | -6.76 |
| CCn1c(COc2ccccc2C)nnc1SCC(=O)O | 16.3 |
| CC(C)c1ccc(S(=O)(=O)N2CCN(CC(=O)c3ccc(O)c(O)c3)CC2)cc1 | -24.6 |
| O=C(c1ccc(N2CCOCC2)c([N+](=O)[O-])c1)N1CCCC(C(F)(F)F)C1 (centres unmarked) | 2.23 |
| Cc1ccc(N2C(=O)C(NC(=O)c3ccccc3)(C(F)(F)F)C3=C2CC(C)(C)CC3=O)cc1 (centres unmarked) | 7.2 |
| O=C(/C=C/c1ccccc1Cl)N(Cc1cccs1)C1CCS(=O)(=O)C1 (centres unmarked) | -31.5 |
| CCCc1nnc(NC(=O)c2ccncc2)s1 | -3.78 |
| CCN1CCc2c(sc(NC(=S)NC(=O)c3ccco3)c2C(N)=O)C1 | 2.95 |
| COc1cccc(-c2cc(C(=O)NC3CCCC3)c3ccccc3n2)c1 | -36.8 |
| CCCCn1c(SCC(=O)N2CCC(C)CC2)nc2ccsc2c1=O | -70.7 |
| Cl.OCCNCCNCc1ccccc1OCc1ccccc1 | 8.83 |
| O=C(COC(=O)C1CC1)Nc1ncc(Cl)cc1Cl | 8.23 |
| O=C(C1CCC1)N(CCc1ccccc1)Cc1nc2ccccc2c(=O)[nH]1 | -4.04 |
| Cc1ccc(OCC(=O)Oc2c(C)cccc2C)cc1 | 16.8 |
| Cl.OC(CN1CCOCC1)CN(c1ccccc1)c1ccccc1 (centres unmarked) | -28.5 |
| Cc1nc2ccccc2c(=O)n1NC(=O)/C=C/c1ccc(Br)cc1 | -1.3 |
